Assay [1] in a line: survival rescue of mitochondrial mutant cells in low glucose, primary screen, MELAS cybrids, Rieske KO mouse fibroblasts, CellTiter-Glo (AID 1508586;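 active = mean z-score across replicates of 1.96 or higher in either the MELAS or the Rieske mutant cell line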;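 also: test concentration not given here; z relative to plate mean and SD of compound and empty wells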). (Cellular ATP, detected with luciferase, serves as a proxy for viable cell number.)
A short description of assay [2]: viability rescue of complex I mutant cybrids, primary screen, cell-based, galactose medium, ATP luminescence (AID 1645843).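 Also: positive z means more ATP and so rescue of galactose-driven cybrid death.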 The settings on record: complex I mutant cybrid cells, 72 h, stronger effect = higher value.
[3] abbreviates: MELAS cybrid survival, CellTiter-Glo 48 h, stronger effect = higher value.
Where [4] appears, read: Rieske KO mouse fibroblast survival, CellTiter-Glo 72 h.

This is an account of results in PubChem BioAssay.

Calls of active or inactive are those of the source.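 The calls were made as follows, unless noted: active = z-score of at least 1.8 in each of two replicates, scored against plate mean and spread of sample wells; inactive = the rest.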

Turning to `NCCCC[C@@H]1NC(=O)[C@@H]2C[C@H](NC(=O)c3sccc3Cl)CN2C1=O`, the z-score in assay [1] (setting [3]) is -0.4 (inactive); in assay [1] (setting [4]), -0.67; in assay [2], -0.915 (inactive).
On to `CCOC(=O)c1nn(Cc2ccccn2)c2c1CN(Cc1ccc(NC(C)=O)s1)CC2`, for which the z-score was -0.809 (inactive) in assay [1] (setting [3]), -0.0726 in assay [1] (setting [4]) and 0.55 (inactive) in assay [2].
Regarding `CCN1C(=O)N(Cc2cccc(OC)c2)C(=O)C12CCN(CC1CC=CCC1)CC2` (stereo unspecified), the results for the z-score in assay [1] (setting [3]), in assay [1] (setting [4]) and in assay [2] were -0.681 (inactive), -0.854 and -0.435 (inactive), respectively.
For `COc1ccc(CNC(=O)c2cc(NCc3nc[nH]c3C)cc(S(=O)(=O)N3CCCC3)c2)cc1` the same measures were -0.477 (inactive), -0.812 and 0.755 (inactive).
As to `COC(=O)c1c(NC(=O)Cc2ccccc2)c2cc(NCc3nccs3)cnc2n1CC(C)C`, the z-score is -0.876 (inactive) in assay [1] (setting [3]), 1.74 in assay [1] (setting [4]) and -1.62 (inactive) in assay [2].
As to `Cc1csc(SCC(=O)N2CCc3c(cc(-c4csc5ccccc45)c(=O)n3C)C2)n1`, the z-score is -0.151 (inactive) in assay [1] (setting [3]), 0.398 in assay [1] (setting [4]) and 1.5 (inactive) in assay [2].
With `CC1=C(C(=O)N2CC(=O)N(CC(C)C)CC(OCc3ccccc3)C2)OCCO1` (stereo unspecified), the values for the z-score in assay [1] (setting [3]), in assay [1] (setting [4]) and in assay [2] were 0.636 (inactive), -0.606 and 0.39 (inactive), respectively.
With `COCc1ccc(CN2CCC3(CC2)C(=O)N(C2Cc4ccccc4C2)C(=O)N3CC(C)C)o1`, the figures for the z-score in assay [1] (setting [3]), in assay [1] (setting [4]) and in assay [2] were -0.309 (inactive), -0.702 and 1.99 (active), respectively.
For `O=C(Cn1cnnn1)N1CC(=O)N(C2CCCCC2)CC(OCc2ccccc2)C1` (stereo unspecified) the same measures were -0.326 (inactive), 0.527 and 0.21 (inactive).
For `CN1C(=O)N(CCCc2ccncc2)C(=O)C12CCN(C1CCSCC1)CC2`, the z-score was -0.208 (inactive) in assay [1] (setting [3]), -0.033 in assay [1] (setting [4]) and 1.08 (inactive) in assay [2].
For `O=C(NCc1cccc(F)c1)N[C@H]1C[C@H]2C(=O)N[C@@H](COCc3ccccc3)C(=O)N2C1`, the z-score is 0.777 (inactive) in assay [1] (setting [3]), -0.345 in assay [1] (setting [4]) and -0.285 (inactive) in assay [2].
As for `COc1ccc(CN2C(=O)N(C)C3(CCN(Cc4nc(-c5ccccc5)cs4)CC3)C2=O)cc1`, the values for the z-score in assay [1] (setting [3]), in assay [1] (setting [4]) and in assay [2] were -0.259 (inactive), -0.0505 and -0.2 (inactive), respectively.
`CCN1C(=O)N(C)C(=O)C12CCN(Cc1ccc(Oc3ncccn3)cc1)CC2`: the z-score in assay [1] (setting [3]) is 0.0802 (inactive); in assay [1] (setting [4]), -0.536; in assay [2], 1.74 (inactive).
For `CCOC(=O)c1csc(CCNC2CCc3c(c(C(=O)N4CCc5ccccc5C4)nn3C)C2)n1` (stereo unspecified) the same measures were -0.249 (inactive), 0.117 and -1.24 (inactive).
In the case of `COC(=O)c1c(NC(=O)c2ccco2)c2cc(NC3CCOCC3)cnc2n1C`, the z-score in assay [1] (setting [3]) was -0.622 (inactive); in assay [1] (setting [4]), -0.251; in assay [2], 0.7 (inactive).
`COCCn1c(C(=O)OC)c(NC(=O)Cc2ccccc2)c2cc(NC(C)CCO)cnc21` (stereo unspecified): the z-score was -0.113 (inactive) in assay [1] (setting [3]), 0.262 in assay [1] (setting [4]) and -0.97 (inactive) in assay [2].
Turning to `COc1ccc(-c2cc3c(n(C)c2=O)CCN(C2CCSC2)C3)c2ccc(C)nc12` (stereo unspecified), the z-score in assay [1] (setting [3]) is -0.852 (inactive); in assay [1] (setting [4]), -0.332; in assay [2], 1.09 (inactive).
Take `CCCCNC(=O)[C@@H]1C[C@H](CN2CCOCC2)CN(Cc2ccc3ccccc3c2)C1`: the z-score was 0.321 (inactive) in assay [1] (setting [3]), 0.627 in assay [1] (setting [4]) and -0.385 (inactive) in assay [2].
`COC(=O)c1c(NC(=O)CCc2ccccc2)c2cc(NC(C)C(C)(C)O)cnc2n1C` (stereo unspecified): the values for the z-score in assay [1] (setting [3]), in assay [1] (setting [4]) and in assay [2] were -1.19 (inactive), -0.398 and -0.305 (inactive), respectively.
On to `CCn1cc(CN2CCN3C(=O)[C@@H]4C[C@@H](O)CN4C(=O)[C@H]3C2)c(C)n1`, for which the z-score was -0.258 (inactive) in assay [1] (setting [3]), -0.193 in assay [1] (setting [4]) and -0.705 (inactive) in assay [2].
For `Cc1cc(-c2cc3c(n(C)c2=O)CCN(Cc2c(C)nc4sccn24)C3)ccc1F` the same measures were -0.189 (inactive), 0.11 and 0.27 (inactive).
As for `COc1cccc(COC2CN(CCc3ccccc3)C(=O)CN(C(=O)CN3CCOC3=O)C2)c1` (stereo unspecified), the z-score is -0.0866 (inactive) in assay [1] (setting [3]), -0.325 in assay [1] (setting [4]) and 0.48 (inactive) in assay [2].
With `Cn1cc(CN2CC(OCc3cccnc3)CN(Cc3cn[nH]c3-c3ccccc3)CC2=O)cn1` (stereo unspecified), the z-score in assay [1] (setting [3]) was -0.178 (inactive); in assay [1] (setting [4]), -0.506; in assay [2], 0.715 (inactive).
Regarding `CCN1CCCC1CNC(=O)c1nn(CCOC)c2c1CN(Cc1c(C)nc3sccn13)CC2` (stereo unspecified), the z-score in assay [1] (setting [3]) is 0.286 (inactive); in assay [1] (setting [4]), -0.16; in assay [2], -0.87 (inactive).
Turning to `COCCN1C(=O)N(C)C(=O)C12CCN(Cc1cnc(-c3ccccc3)s1)CC2`, the figures for the z-score in assay [1] (setting [3]), in assay [1] (setting [4]) and in assay [2] were -0.0934 (inactive), -0.895 and -0.285 (inactive), respectively.
On to `COc1cc(CN2CCc3c(cc(Cc4ccccc4C)c(=O)n3CC3CC3)C2)ccc1O`, for which the results for the z-score in assay [1] (setting [3]), in assay [1] (setting [4]) and in assay [2] were -0.322 (inactive), -0.319 and -1.32 (inactive), respectively.
Take `COc1ccc(CN2C(=O)N(C)C3(CCN(Cc4cccn4-c4ccccn4)CC3)C2=O)cc1`: the z-score in assay [1] (setting [3]) was -0.452 (inactive); in assay [1] (setting [4]) it was -0.368; in assay [2], 0.16 (inactive).
Regarding `Cc1nc2ccccc2nc1CN1CC(=O)N(C2CCCCC2)CC(OCc2cccnc2)C1` (stereo unspecified), the results for the z-score in assay [1] (setting [3]), in assay [1] (setting [4]) and in assay [2] were -0.279, 6.23 and -1.6 (inactive), respectively.
`Cn1c2c(cc(Cc3ccccc3F)c1=O)CN(C(=O)c1ccc(C#CC(C)(C)O)o1)CC2`: the z-score is -0.447 (inactive) in assay [1] (setting [3]), 0.668 in assay [1] (setting [4]) and -0.48 (inactive) in assay [2].
For `CCN1C(=O)N(CC(N)=O)C(=O)C12CCN(CC(C)Cc1ccc3c(c1)OCO3)CC2` (stereo unspecified), the z-score was 0.0615 (inactive) in assay [1] (setting [3]), -0.343 in assay [1] (setting [4]) and 1.17 (inactive) in assay [2].
With `O=C(CC1=CCCCC1)N1CCc2c(cc(-c3cccc(F)c3)c(=O)n2CCN2CCCCC2)C1`, the z-score in assay [1] (setting [3]) was -0.288 (inactive); in assay [1] (setting [4]), -0.152; in assay [2], 0.55 (inactive).
Turning to `COc1ccc(CCn2nc(C(=O)N(C)C)c3c2CCN(C(=O)c2csc4c2CCCC4)C3)cc1`, the z-score is -0.0604 (inactive) in assay [1] (setting [3]), -0.104 in assay [1] (setting [4]) and 1.47 (inactive) in assay [2].
Regarding `CNS(=O)(=O)c1cc(NCc2cc3ccccc3s2)cc(C(=O)Nc2ccc(OC)cc2)c1`, the z-score in assay [1] (setting [3]) was 0.562 (inactive); in assay [1] (setting [4]), 0.602; in assay [2], 2.26 (inactive).
With `C=CCn1nc(C(=O)N2CCCCCC2)c2c1CCC(NCc1cc(-c3ccccc3)on1)C2` (stereo unspecified), the z-score in assay [1] (setting [3]) was -0.0315 (inactive); in assay [1] (setting [4]), 0.236; in assay [2], -1.62 (inactive).
Take `O=C([C@@H]1C[C@H](CN2CCOCC2)CN(Cc2ccc3ccccc3c2)C1)N1CCCC1`: the values for the z-score in assay [1] (setting [3]), in assay [1] (setting [4]) and in assay [2] were 1.59 (inactive), -0.119 and -0.585 (inactive), respectively.
For `CC1=C(C(=O)N2CCc3c(c(C(=O)NCc4nccs4)nn3Cc3ccccc3)C2)OCCO1` the same measures were -0.132 (inactive), 0.241 and 0.605 (inactive).
In the case of `O=C(NCC1CCCO1)[C@@H]1C[C@H](CN2CCOCC2)CN(Cc2ccc3ccccc3c2)C1` (stereo partly specified), the z-score in assay [1] (setting [3]) is -0.349 (inactive); in assay [1] (setting [4]), -0.753; in assay [2], 0.17 (inactive).
